Assay outcomes from PubChem BioAssay.
Pf gametocyte: kills late stage P. falciparum gametocytes | inhibition, % at 10.9 µM | P. falciparum stage V gametocytes, ATP luminescence, 24 h | actives 0.065% (n = 150,000);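 active = inhibition above the mean plus 3 SD of compounds within the control limits, set per campaign, cut at about 38% in these data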;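 also: 0% = DMSO wells and 100% = medium only without gametocytes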
14-3-3 Bad inh: disrupts binding of bovine 14-3-3 zeta to phospho-Bad peptide | P63103 | TR-FRET 14-3-3zeta/Dy647-pBad peptide displacement, 1 h | inhibition, % at 21.7 µM | actives 0.71% (n = 220,000) | AID 781;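 active = inhibition above about 70%, limit read from the data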;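 also: 0% = full 14-3-3 plus peptide FRET controls and 100% = background without 14-3-3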
Target sequence (P63103 whole entry, looked up): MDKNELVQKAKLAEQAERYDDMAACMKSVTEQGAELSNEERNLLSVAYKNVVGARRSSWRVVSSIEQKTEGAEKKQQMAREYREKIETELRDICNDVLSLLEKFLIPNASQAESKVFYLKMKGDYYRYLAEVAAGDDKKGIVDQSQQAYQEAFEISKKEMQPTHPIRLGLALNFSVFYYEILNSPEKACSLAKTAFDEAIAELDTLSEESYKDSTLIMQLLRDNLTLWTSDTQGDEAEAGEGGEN
Mcl1-Bid inh: disrupts binding of human Mcl-1 to Bid peptide. Q07820. TR-FRET Mcl-1/Bid-Dy647 peptide binding, 1536-well. inhibition, % at 21.7 µM. actives 0.97% (n = 220,000). AID 1021;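 active = compounds that cut the binding signal by more than half at the single screening dose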;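 also: His-tagged Mcl-1 with europium anti-His antibody binding Bid BH3 peptide; 0% = Mcl-1 plus peptide wells and 100% = peptide-only wells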
Target sequence (Q07820 whole entry, looked up): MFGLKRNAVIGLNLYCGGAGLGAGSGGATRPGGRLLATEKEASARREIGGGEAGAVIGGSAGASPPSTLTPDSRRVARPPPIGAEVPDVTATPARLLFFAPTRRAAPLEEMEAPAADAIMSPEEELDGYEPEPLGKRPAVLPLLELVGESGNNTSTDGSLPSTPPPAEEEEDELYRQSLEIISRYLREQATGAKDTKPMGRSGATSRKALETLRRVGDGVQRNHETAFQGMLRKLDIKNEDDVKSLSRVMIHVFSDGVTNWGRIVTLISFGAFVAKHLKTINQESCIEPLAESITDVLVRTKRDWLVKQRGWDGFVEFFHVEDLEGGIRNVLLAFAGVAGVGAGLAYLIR
Hck-Nef inh: blocks Nef-activated human Hck kinase | P08631 | inhibition, % at 20 µM | actives 0.68% (n = 220,000) | AID 463187 | Recombinant Hck-YEEI plus Nef, Z-Lyte FRET kinase assay;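 active = Hck-Nef kinase inhibition above about 50%, limit read from the data; inactive = inhibition below that limit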;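 also: 0% = DMSO with Hck plus Nef and 100% = Hck alone without Nef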
Mcl1-Noxa inh: Mcl-1/Noxa interaction inhibition; TR-FRET Mcl-1/Noxa peptide binding, 2 h; Q07820; inhibition, % at 21.7 µM; actives 1.5% (n = 220,000);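 active = compounds that cut the protein-peptide binding signal by more than 50% relative to plate controls in a single-dose test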;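 also: His-tagged Mcl-1 with rhodamine Noxa BH3 peptide and terbium anti-His antibody; 0% = Mcl-1 plus Noxa peptide wells and 100% = peptide-only wells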
Bim-Mcl-1: human Bim-Mcl-1 interaction inhibition. AID 1009. Q07820. inhibition, % at 10 µM. Bead-based flow cytometry, Bim peptide-Mcl-1 binding. actives 0.1% (n = 190,000); in the data active = inhibition above about 40%;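 also: 0% = no compound tracer wells and 100% = peptide blocker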
Hck Nef conf: Hck-Nef kinase inhibition, confirmation. shares compounds with Hck-Nef inh. calls only at 10 µM. actives 28% (n = 1,300). Recombinant Hck-YEEI:Nef, Z-Lyte FRET kinase assay. AID 463188;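 active = average inhibition of at least 50%, with Z-scores no higher than 3 in both the phospho-tyrosine peptide and fluorescence counterscreens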
Active calls of the source: *; i = inactive; / = no result given; + = active, no number; [ ] = another dose, or the depositor's remark. Compounds with a hit are over-represented: about 2.9% of the library has one in this group of screens.

SMILES	Pf gametocyte	14-3-3 Bad inh	Mcl1-Bid inh	Hck-Nef inh	Mcl1-Noxa inh	Bim-Mcl-1	Hck Nef conf
CC(C)(C=O)C1=CC(=O)c2ccccc2C1=O	21	2	20	-3	85*	-2	/
Cc1cccc(C(=O)Nc2sc(C(=O)N3CCCC3)c(C)c2C#N)c1	/	-25	-1	2	-11	2	/
COc1ccc(-n2c(N)cc(=O)[nH]c2=O)cc1	/	60	-28	52*	-20	/	i
COc1ccc(-c2cc3ccccc3oc2=O)cc1NC(=S)NC(=O)c1ccc2c(c1)OCCO2	/	77*[fluorescence artefact?]	-3	51*	-47	-4	+
CCOc1ccccc1NC(=O)N1CCC(NC(=O)c2cccc(C)c2)CC1	/	80*[fluorescence artefact?]	-18	0	47	-2	/
O=C1Nc2ccccc2C(=O)N2[C@H](c3cccc(Br)c3)[C@@H]3C(=O)N(Cc4ccccc4)C(=O)[C@@H]3[C@H]12	-12	/	/	/	/	/	/
COc1cccc(N=c2oc3ccc(OC)cc3cc2-c2nc3ccccc3[nH]2)c1	-26	79*[fluorescence artefact?]	-182	99*	-250	0	+
COc1ccc(CC(=O)N2CCN(C(=O)c3ccco3)CC2)cc1	-3	1	-3	-3	11	-2	/
COc1ccc(C2c3c(ncn(CCCN4CCOCC4)c3=N)Oc3ccc4ccccc4c32)cc1OC (centres undefined)	15	-1	-21	-11	2	/	/
O=C(On1c(-c2ccccc2)nc2ccccc2c1=O)c1ccco1	/	48	-20	-1	5	1	/
CCC1(O)CC(C(=O)OC)=NN1C(=O)c1ccccc1 (centres undefined)	26	-13	-11	-2	64*	-2	/
COc1ccc(N(C(C)C(=O)N(C)Cc2ccccc2)S(C)(=O)=O)cc1 (centres undefined)	-4	/	/	/	/	/	/
COc1cccc(Nc2nc(-c3sc(NC(=O)c4ccco4)nc3C)cs2)c1	22	50	-50	1	42	56*	/
CCOC(=O)N1CCN(c2c(NCc3ccccc3OC)c(=O)c2=O)CC1	/	9	-5	-1	2	-1	/
CSc1nc(N(C)C)c2ccccc2n1	-19	-4	-21	1	1	1	/
O=C(NC(Nc1ccc(F)cc1)(C(F)(F)F)C(F)(F)F)c1cccnc1	-1	-1	-24	3	1	-2	/
O=C(CN1C(=O)S/C(=C\c2ccccc2)C1=O)NNC(=O)c1ccccc1O	10	8	6	6	14	-5	/
CCCc1ccc(OCc2nc(-c3ccc(NC(=O)c4ccco4)cc3)no2)cc1	/	22	60*	-1	7	-6	/
CCOc1cccc2cc(C(C)=O)oc12	-7	-21	-4	21	12	-2	/
O=C(O)c1ccc(N2N=C(c3ccccc3)CC2c2ccccc2)cc1 (centres undefined)	27	/	/	/	/	/	/
CCOC(=O)c1cc(-c2ccccc2)sc1NC(=O)COC(=O)c1cccc(S(N)(=O)=O)c1	4	73*	-112	58*	-27	0	+
O=C(CSc1ccccn1)N/N=C/c1cc([N+](=O)[O-])ccc1O	9	-4	-63	25	-53	/	/
COc1ccc(C(=O)N2CCCC(C(=O)N3CCCCCC3)C2)cc1 (centres undefined)	-28	-4	-8	57*	10	0	i
COC(=O)CCN(C(=O)c1cccc(OC(C)=O)c1)c1ccccn1	/	-14	52*	4	0	-4	/
CCN1CCN(C(c2ccccc2)c2nnnn2Cc2ccccc2)CC1 (centres undefined)	/	62	34	6	43	-2	/
SMILES	Pf gametocyte	14-3-3 Bad inh	Mcl1-Bid inh	Hck-Nef inh	Mcl1-Noxa inh	Bim-Mcl-1	Hck Nef conf
COCCCN=C1NN=C(c2cc(C)n(-c3ccccc3)c2C)CS1	-5	-8	-12	6	11	-9	/
O=c1c2sccc2n(Cc2ccc(F)cc2)c(=O)n1-c1ccc(F)cc1	0	-1	4	4	14	-1	/
CCC(C)c1ccc(NC(=O)COc2c(F)c(F)c(C(F)(F)F)c(F)c2F)cc1 (centres undefined)	12	-3	-3	2	7	-8	/
CS(=O)(=O)N(CC(=O)N/N=C/c1ccc(OCC(=O)N2CCOCC2)cc1)c1ccccc1Cl	-15	-17	-19	129*	9	-1	i
CCOc1ccccc1NC(=O)c1cc(-c2ccncc2)nc2c(Cl)cccc12	11	73*	51*	3	16	5	/
Cc1ccc(/C=N/n2cc(-c3ccccc3)[nH]c2=S)s1	-3	-11	-47	17	54*	-8	/
Cc1cccc(-n2nnnc2SCc2csc(-c3ccccc3)n2)c1	/	-3	-38	1	-4	-7	/
Cc1cc(C)c(S(=O)(=O)N(CC(=O)NCc2cccnc2)C2CCCCC2)c(C)c1	-11	-10	9	-1	-20	0	/
N#C/C(=C\c1ccc(OC(=O)c2cccs2)cc1)c1nc2ccccc2[nH]1	-15	-17	-14	57*	11	0	+
COc1ccc(-c2nnn(CC(=O)NCCc3ccc(OC)c(OC)c3)n2)cc1	-12	-8	-2	97*	2	1	i
O=C(OCC(=O)c1ccc[nH]1)c1ccc2ccccc2n1	-18	3	-5	-22	21	-3	/
O=c1c2c3c(sc2[nH]c(=S)n1Cc1ccco1)CCC3	-22	21	-50	81*	76*	/	i
CCOC(=O)C1CCN(CC(=O)Nc2c(C(=O)OC)n(C)c3cccc(C)c23)CC1	25	-15	7	2	-19	1	/
CCCc1nnc(SCC(=O)N2CCCCC2)n1CCCOC	/	-11	-9	0	-15	0	/
CC(C)(C)c1ccc(C(=O)CC(Sc2ccc(Cl)cc2)C(=O)O)cc1 (centres undefined)	/	-3	5	77*	-2	-4	i
COCCCN(C(=O)c1cccnc1SC)c1c(N)n(Cc2ccccc2)c(=O)[nH]c1=O	2	-2	-7	1	2	0	/
CC(C)(C)n1nc(-c2ccc(Cl)cc2)c2c(N)ncnc21	/	0	8	105*	4	-3	+
COc1ccc(CCC(=O)Nc2nnc(C)s2)cc1	-31	/	/	/	/	/	/
Cc1nc(SCc2nc3ccccc3[nH]2)c2oc3ccc(Br)cc3c2n1	16	/	/	/	/	/	/
Cc1c(C)c2cc(Cl)c(O)c(CN3CCN(C)CC3)c2oc1=O	-12	-11	-19	66*	0	-2	/
COc1ccc(OCCNC(=O)c2ccccc2OCC(=O)N2CCCCC2)cc1	16	0	-7	-4	-13	68*	/
